# Assay results: the supplement of paper PMC10849652
# About 7,900 targets were measured; listed, in parts, are those with a hit and a random draw of the rest. About 0.6% of all pairs of compound and target were hits. Values without a mark were called inactive.
# Legend:
# Assay in all cases: log2 fold change, soluble protein after heating vs DMSO (PISA); higher = thermal stabilisation; K562 cells, 10 uM, 30 min; active = over 0.2 and 3.5 SD of the protein, either way, in both replicates (recomputed)
# [1] = compound: CC1=C(C=C(C=C1)NC(=O)C2=CC(=CC=C2)C(C)(C)C#N)NC3=CC4=C(C=C3)N=CN(C4=O)C
# Procedure, shortened: (§1)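 K562 cells at 2×10^6 cells/mL were treated for 30 min with 10 μM compound, and aliquots were heated for 3 min over 48°C-58°C before pooling. Extraction used PBS with 0.5% NP-40 at 4°C, and soluble protein was the supernatant after 21,000xg for 90 min, measured by TMTpro 16plex LC-MS/MS with channel sums equalised. Thermal stability values, relative to control samples and from duplicates, are log2 fold changes.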
# [2] = compound: CC1=C(C=C(C=C1)NC(=O)C2=CC(=CC=C2)N(C)C)NC(=O)C3=CC=C(C=C3)O
# Procedure, shortened: as §1
# [3] = compound: CC1=CC=C(C=C1)SC2=C3C=C(SC3=CN=C2)C(=O)N
# Procedure, shortened: as §1
# [4] = compound: CC1=NC(=CC=C1)C2=C(N=C(N2)C(C)(C)C)C3=CC4=NC=CN=C4C=C3
# Procedure, shortened: as §1
# [5] = compound: CCCCN(Cc1ccc(C(=O)NO)cc1)C(=O)Nc1ccccc1 [Nexturastat A]
# Procedure, shortened: as §1
# [6] = compound: CCCS(=O)(=O)Nc1ccc(F)c(C(=O)c2c[nH]c3ncc(-c4ccc(Cl)cc4)cc23)c1F [vemurafenib]
# Procedure, shortened: as §1
# [7] = compound: CCCS(=O)(=O)Nc1ccc(F)c(C(=O)c2c[nH]c3ncc(Cl)cc23)c1F
# Procedure, shortened: as §1
# [8] = compound: CCCc1cc(C)[nH]c(=O)c1CNC(=O)c1cc(-c2ccnc(N3CCN(C)CC3)c2)cc2c1cnn2C(C)C
# Procedure, shortened: as §1
# [9] = compound: CCN(CC)Cc1ccc2cc(COC(=O)Nc3ccc(C(=O)NO)cc3)ccc2c1 [givinostat]
# Procedure, shortened: as §1
# [10] = compound: CCN(CCCOc1ccc2c(Nc3cc(CC(=O)Nc4cccc(F)c4)[nH]n3)ncnc2c1)CCOP(=O)(O)O [barasertib]
# Procedure, shortened: as §1
# [11] = compound: CC[C@@H]1C(=O)N(C)c2cnc(Nc3ccc(C(=O)NC4CCN(C)CC4)cc3OC)nc2N1C1CCCC1
# Procedure, shortened: as §1
# [12] = compound: CC[C@@H]1C(=O)N(C)c2cnc(Nc3ccc(C(=O)N[C@H]4CC[C@H](N5CCN(CC6CC6)CC5)CC4)cc3OC)nc2N1C(C)C [volasertib]
# Procedure, shortened: as §1
# [13] = compound: CC[C@H](C)N1C=C(C2=C(C=C(C=C21)C3=CN=C(C=C3)N4CCNCC4)C(=O)NCC5=C(C=C(NC5=O)C)C)C
# Procedure, shortened: as §1
# [14] = compound: CC[C@H](C)[C@@H](C(=O)N[C@@H]([C@@H](C)O)C(=O)N[C@@H](CC(C)C)C(=O)[C@]1(CO1)C)NC(=O)[C@H]([C@@H](C)CC)N(C)C(=O)C [epoxomicin]
# Procedure, shortened: as §1
# [15] = compound: CCn1c(C(=O)N(C2CC2)C2CC2)cc2c3c(ncn3C)c(Nc3cc(C)n(C)n3)nc21
# Procedure, shortened: as §1
# [16] = compound: CCn1cc(-c2ccnc3[nH]c(-c4cccc(CN(C)C)c4)cc23)c(-c2ccc(NC(=O)N(C)C)cc2)n1
# Procedure, shortened: as §1
# [17] = compound: CN(C)CC(=O)Nc1ccc2[nH]c(=O)c3ccccc3c2c1
# Procedure, shortened: as §1
# [18] = compound: CN(CCOC1=CC=C(C=C1)C[C@H]2C(=O)NC(=O)S2)C3=CC=CC=N3 (racemic) [rosiglitazone]
# Procedure, shortened: as §1
# [19] = compound: CN1C2=C(C3=C1C(=O)N(N=C3)CC4=CC(=CC=C4)N)SC(=C2)S(=O)C
# Procedure, shortened: as §1
# [20] = compound: CN1CCC(CNc2ccc3ncc(-c4cccc(OC(F)(F)F)c4)n3n2)CC1
# Procedure, shortened: as §1
# Chain of UniProt Q9NTZ6 (Q9NTZ6 whole entry, looked up): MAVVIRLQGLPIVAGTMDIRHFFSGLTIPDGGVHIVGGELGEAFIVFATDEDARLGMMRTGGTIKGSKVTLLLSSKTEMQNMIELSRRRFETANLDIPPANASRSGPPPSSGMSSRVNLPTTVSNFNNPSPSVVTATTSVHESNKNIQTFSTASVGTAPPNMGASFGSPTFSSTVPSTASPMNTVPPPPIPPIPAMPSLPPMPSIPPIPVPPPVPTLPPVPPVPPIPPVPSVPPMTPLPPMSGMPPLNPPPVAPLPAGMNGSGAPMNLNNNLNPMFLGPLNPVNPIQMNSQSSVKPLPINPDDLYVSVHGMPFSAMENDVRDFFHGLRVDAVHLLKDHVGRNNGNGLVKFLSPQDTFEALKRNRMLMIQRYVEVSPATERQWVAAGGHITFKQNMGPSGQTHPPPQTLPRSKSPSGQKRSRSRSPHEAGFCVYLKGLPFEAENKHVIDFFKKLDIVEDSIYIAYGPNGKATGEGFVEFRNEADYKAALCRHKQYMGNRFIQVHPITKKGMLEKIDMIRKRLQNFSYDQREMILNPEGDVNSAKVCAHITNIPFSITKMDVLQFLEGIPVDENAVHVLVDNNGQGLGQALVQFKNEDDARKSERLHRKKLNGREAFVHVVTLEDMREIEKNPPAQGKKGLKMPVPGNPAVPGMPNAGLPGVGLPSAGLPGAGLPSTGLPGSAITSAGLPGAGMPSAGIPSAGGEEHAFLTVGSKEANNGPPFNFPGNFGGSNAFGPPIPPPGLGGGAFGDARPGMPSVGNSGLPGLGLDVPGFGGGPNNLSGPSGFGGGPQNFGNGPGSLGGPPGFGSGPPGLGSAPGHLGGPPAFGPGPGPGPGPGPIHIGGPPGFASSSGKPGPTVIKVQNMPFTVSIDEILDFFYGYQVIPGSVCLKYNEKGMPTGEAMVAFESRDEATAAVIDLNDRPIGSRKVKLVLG
# Chain of UniProt Q96D15 (Q96D15 whole entry, looked up): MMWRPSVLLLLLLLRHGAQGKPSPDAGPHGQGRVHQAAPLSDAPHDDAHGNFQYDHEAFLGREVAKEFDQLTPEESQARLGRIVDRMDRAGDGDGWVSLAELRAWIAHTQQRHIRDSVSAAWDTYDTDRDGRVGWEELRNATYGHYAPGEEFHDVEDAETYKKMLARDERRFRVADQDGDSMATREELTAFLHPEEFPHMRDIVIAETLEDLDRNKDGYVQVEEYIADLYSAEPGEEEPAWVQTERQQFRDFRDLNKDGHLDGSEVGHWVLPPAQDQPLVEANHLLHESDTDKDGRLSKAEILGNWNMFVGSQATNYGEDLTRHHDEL
# Chain of UniProt O43819 (O43819 whole entry, looked up): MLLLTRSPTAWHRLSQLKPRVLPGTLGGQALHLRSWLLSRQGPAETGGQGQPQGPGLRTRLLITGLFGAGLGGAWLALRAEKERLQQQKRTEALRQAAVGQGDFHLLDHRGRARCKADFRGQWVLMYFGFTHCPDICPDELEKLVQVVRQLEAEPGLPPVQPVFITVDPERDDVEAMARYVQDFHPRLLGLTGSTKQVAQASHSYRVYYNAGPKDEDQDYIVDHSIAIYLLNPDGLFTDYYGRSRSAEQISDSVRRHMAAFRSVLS
# Chain of UniProt Q96DX4 (Q96DX4 whole entry, looked up): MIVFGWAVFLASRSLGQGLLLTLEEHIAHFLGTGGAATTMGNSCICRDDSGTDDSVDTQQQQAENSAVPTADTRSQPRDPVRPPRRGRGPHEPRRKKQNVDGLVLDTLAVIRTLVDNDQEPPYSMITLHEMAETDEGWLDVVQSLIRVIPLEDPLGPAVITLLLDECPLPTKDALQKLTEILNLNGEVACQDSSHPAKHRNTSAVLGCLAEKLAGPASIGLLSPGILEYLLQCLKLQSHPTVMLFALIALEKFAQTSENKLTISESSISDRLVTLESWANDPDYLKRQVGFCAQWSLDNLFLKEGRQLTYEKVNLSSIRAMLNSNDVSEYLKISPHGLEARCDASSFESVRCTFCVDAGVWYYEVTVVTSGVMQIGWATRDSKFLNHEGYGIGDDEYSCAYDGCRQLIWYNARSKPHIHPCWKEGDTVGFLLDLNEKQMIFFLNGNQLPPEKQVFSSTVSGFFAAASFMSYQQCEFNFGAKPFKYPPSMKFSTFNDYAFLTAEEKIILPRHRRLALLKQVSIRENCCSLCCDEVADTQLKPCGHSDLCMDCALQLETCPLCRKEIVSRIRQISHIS
# Chain of UniProt Q9H2M9 (Q9H2M9 whole entry, looked up): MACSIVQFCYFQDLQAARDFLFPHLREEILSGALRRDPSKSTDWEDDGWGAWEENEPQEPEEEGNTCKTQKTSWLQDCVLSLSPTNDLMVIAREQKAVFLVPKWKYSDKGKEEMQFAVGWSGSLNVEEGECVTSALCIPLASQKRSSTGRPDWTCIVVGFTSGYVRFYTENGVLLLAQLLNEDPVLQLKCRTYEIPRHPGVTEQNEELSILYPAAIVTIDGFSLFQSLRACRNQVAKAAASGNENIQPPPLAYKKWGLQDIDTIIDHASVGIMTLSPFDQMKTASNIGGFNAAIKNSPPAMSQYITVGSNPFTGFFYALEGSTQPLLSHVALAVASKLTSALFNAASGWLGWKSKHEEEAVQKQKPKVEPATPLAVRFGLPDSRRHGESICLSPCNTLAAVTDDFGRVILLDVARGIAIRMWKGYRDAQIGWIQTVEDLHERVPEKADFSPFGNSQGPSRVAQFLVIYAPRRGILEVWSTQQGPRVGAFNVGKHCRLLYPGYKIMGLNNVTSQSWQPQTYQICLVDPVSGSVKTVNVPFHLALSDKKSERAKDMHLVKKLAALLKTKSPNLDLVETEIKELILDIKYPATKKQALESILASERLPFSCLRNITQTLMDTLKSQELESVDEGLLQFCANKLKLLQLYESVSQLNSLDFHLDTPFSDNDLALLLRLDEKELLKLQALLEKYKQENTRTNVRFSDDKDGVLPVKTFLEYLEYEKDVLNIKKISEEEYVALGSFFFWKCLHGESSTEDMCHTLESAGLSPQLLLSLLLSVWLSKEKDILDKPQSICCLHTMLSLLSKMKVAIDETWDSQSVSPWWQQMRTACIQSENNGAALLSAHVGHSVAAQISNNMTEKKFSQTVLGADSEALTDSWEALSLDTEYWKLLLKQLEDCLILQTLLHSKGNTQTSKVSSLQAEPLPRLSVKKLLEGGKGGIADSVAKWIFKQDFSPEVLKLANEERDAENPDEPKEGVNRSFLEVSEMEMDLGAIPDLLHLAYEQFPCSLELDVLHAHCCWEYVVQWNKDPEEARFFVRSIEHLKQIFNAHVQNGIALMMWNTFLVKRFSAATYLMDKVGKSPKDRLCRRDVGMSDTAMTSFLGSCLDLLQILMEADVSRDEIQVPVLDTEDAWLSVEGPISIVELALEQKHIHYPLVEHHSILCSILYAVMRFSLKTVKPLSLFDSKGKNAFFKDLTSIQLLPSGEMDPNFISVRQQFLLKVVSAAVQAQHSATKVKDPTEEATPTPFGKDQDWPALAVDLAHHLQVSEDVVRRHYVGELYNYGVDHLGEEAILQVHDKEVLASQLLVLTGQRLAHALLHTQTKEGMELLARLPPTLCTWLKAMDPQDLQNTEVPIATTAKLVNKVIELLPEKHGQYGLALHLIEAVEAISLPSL
# Chain of UniProt Q5T160 (Q5T160 whole entry, looked up): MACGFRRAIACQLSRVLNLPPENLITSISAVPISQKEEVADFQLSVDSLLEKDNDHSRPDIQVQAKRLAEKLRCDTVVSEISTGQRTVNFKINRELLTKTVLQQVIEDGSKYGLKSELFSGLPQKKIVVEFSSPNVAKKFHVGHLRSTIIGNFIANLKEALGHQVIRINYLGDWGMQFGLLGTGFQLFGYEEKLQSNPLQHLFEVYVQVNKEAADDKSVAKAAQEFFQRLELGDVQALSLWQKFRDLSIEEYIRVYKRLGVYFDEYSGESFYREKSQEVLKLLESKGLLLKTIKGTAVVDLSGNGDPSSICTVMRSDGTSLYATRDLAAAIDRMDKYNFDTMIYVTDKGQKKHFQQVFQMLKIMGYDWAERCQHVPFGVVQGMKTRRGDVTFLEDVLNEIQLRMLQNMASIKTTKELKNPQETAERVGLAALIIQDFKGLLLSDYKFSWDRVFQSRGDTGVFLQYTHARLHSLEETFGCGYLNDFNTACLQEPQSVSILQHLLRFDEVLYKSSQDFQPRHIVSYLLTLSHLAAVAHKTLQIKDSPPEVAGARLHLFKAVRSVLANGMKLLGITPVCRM
Target,log2 fold change [1],log2 fold change [2],log2 fold change [3],log2 fold change [4],log2 fold change [5],log2 fold change [6],log2 fold change [7],log2 fold change [8],log2 fold change [9],log2 fold change [10],log2 fold change [11],log2 fold change [12],log2 fold change [13],log2 fold change [14],log2 fold change [15],log2 fold change [16],log2 fold change [17],log2 fold change [18],log2 fold change [19],log2 fold change [20]
RBM12 (UniProt Q9NTZ6),0.016,-0.101,0.057,0.116,-0.085,0.058,0.136,0.008,0.062,0.122,-0.181,-0.437 (active),0.114,0.087,-0.08,-0.049,0.053,0.087,-0.033,-0.139
RARS2 (UniProt Q5T160),0.018,0.033,0.056,0.029,-0.027,0.019,0.05,-0.014,-0.037,0.017,-0.121,-0.238 (active),-0.003,0.04,0.013,-0.046,0.026,0.019,-0.065,-0.143
RPS5 (UniProt P46782),0.012,0,0.001,-0.038,0.126,-0.034,-0.066,0.038,-0.014,-0.1,0.103,0.337,0.065,-0.079,0.025,0.059,-0.036,-0.073,0.089,0.044
RAB3GAP2 (UniProt Q9H2M9),-0.001,-0.018,0.017,-0.029,0.215,0.06,0.026,0.092,0.106,0.068,-0.101,-0.358,0.044,0.022,-0.041,0.088,0.04,0.053,0.133,-0.132
RCN3 (UniProt Q96D15),-0.055,0.029,-0.028,-0.073,0.077,-0.003,-0.053,-0.145,-0.023,-0.011,-0.033,0.053,-0.031,-0.118,0,-0.007,-0.019,0.029,-0.03,-0.234
RSPRY1 (UniProt Q96DX4),0.106,-0.026,-0.183,-0.035,-0.021,0.034,-0.031,-0.107,-0.007,-0.004,0.082,-0.001,-0.019,0.034,0.006,-0.034,-0.014,0.011,-0.176,0.219 (active)
RCOR3 isoform 3 (UniProt Q9P2K3),-0.12,-0.046,0.051,0.012,–,0.025,0.031,-0.022,0.075,0.098,0.005,-0.068,-0.078,–,-0.074,-0.294,0.038,0.037,0.02,-0.011
SCO2 (UniProt O43819),-0.487 (active),-0.079,0.029,-0.003,0.269,0.05,0.029,0.059,0.03,0.153,-0.109,-0.346,–,-0.055,0.042,-0.051,0.039,0.034,-0.014,-0.187
